The source of these data is PubChem BioAssay (Tox21).

Records with an inconclusive call do not appear. Entries that show only a call come without a potency. The source made the active and inactive calls. The call rests on the fitted dose curve; in most records, active means well fitted inhibition curve with a large enough effect in the repeat runs; inconclusive means weak or mixed curves, or effect the other way; inactive means no such curve, though single readings can be large or run the other way.

The assay is described as follows: qHTS assay to identify small molecule antagonists of the retinoic acid receptor (RAR) signaling pathway (AID 1159552; further: nearly all actives have a fitted effect of over 50% in size). To be noted: C3RL4 RARE luciferase reporter, retinol-stimulated, 6 h; series mostly up to 92.4 µM. Put shortly: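 Antagonism of retinol-induced RARE reporter activity was measured in C3RL4 cells. Exposure to compounds and 1 uM final retinol lasted 6 hr at 37 C, with luminescence as endpoint.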
A general note: In qHTS, concentration-response curves come from the screen itself.
For the compound `CCc1ccccc1N`, the Potency entry is “inactive”.

For `CCOP(=S)(S)OCC`, the Potency result was “inactive”.

Regarding `COc1cc(CC(C)N)c(OC)cc1Br` (stereo not given), the Potency entry is “inactive”. As to `SCc1ccccc1`, the Potency entry is “inactive”. The result for `CCCSP(=S)(OCC)Oc1ccc(SC)cc1` (stereo not given) reads “inactive”.
